Consider 14 compounds from PubChem BioAssay (EPA / NIEHS).

Inconclusive results are not listed. Calls of active or inactive are those of the source. How the source made its calls: active means hit-call score of the fitted dose curve at least 0.9, where 1 is the maximum; inconclusive means response in the unintended direction; inactive means score below 0.9.

As usually defined, the AC50 is the concentration giving half of the maximal activity seen.

The target of experiment [1] is Estrogen receptor beta (Homo sapiens) (UniProt Q92731). Put plainly: OT_ER_ERbERb_0480: Odyssey Thera (OT) 8-hour HEK293T Protein-Complementation Assay for Estrogen Receptor-beta/-beta Homodimer (AID 2283357).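 Further: active means signal gain over DMSO baseline.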 Put shortly:
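Readout: increase in mean fluorescence intensity (nucleus for agonists; nucleus plus cytoplasm for antagonists) relative to DMSO, from a reporter-fragment complementation of human ER-beta LBD homodimer in HEK293T cells dosed 8 hours.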

The target in experiment [2] is human Serotonin Transporter (SERT), SLC6A4 (gene 6532) (UniProt P31645). Put plainly: NVS_TR_hSERT: NovaScreen (NVS) Transporter Assay for human Serotonin Transporter (SERT) (AID 2283372). Put shortly: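 Radioligand binding to native SERT in human platelet membranes, read by filter-based scintillation counting 1 h after dosing. Primary screen in duplicate at 25 uM; actives followed up in concentration series; loss of signal versus DMSO baseline.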

The target of experiment [3] is rat Serotonin Transporter (SERT), Slc6a4 (gene 25553) (UniProt P31652). Nature of the experiment: NVS_TR_rSERT: NovaScreen (NVS) Transporter Assay for rat Serotonin Transporter (SERT) (AID 2283375). Put shortly:
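Steps: rat forebrain membranes dosed with chemical (25 uM duplicate primary; concentration series for actives); 1 h incubation; labelled ligand bound, filtered, counted by scintillation. Activity scored as signal loss vs DMSO.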

For experiment [4], the target named is Peroxisome proliferator-activated receptor gamma (Homo sapiens) (UniProt P37231). Nature of the experiment: NVS_NR_hPPARg: NovaScreen (NVS) Nuclear Receptor Binding Assay for human Peroxisome Proliferator-activated Receptor gamma (PPARg) (AID 2283370). The essentials:
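Fluorescence polarization measures competitive binding to extracted PPARg in a cell-free format. Reading is taken at 2 h; activity is signal loss relative to DMSO. Screening at 25 uM in duplicate preceded confirmatory dose series.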

The target in experiment [5] is Retinoic acid receptor alpha (Homo sapiens) (UniProt P10276). Put plainly: NVS_NR_hRAR_Antagonist: NovaScreen (NVS) Nuclear Receptor Binding Assay for human Retinoic Acid Alpha Receptor Antagonism (RAR) (AID 2283358). Put shortly: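 Cell-free TR-FRET binding assay on extracted receptor protein, run in antagonist mode; signal read 2 hours after chemical dosing. Loss of signal was fitted relative to DMSO baseline. Screened at 25 uM in duplicate, actives followed up in concentration series.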
Sequence of Retinoic acid receptor alpha (Homo sapiens) (P10276 whole entry, looked up): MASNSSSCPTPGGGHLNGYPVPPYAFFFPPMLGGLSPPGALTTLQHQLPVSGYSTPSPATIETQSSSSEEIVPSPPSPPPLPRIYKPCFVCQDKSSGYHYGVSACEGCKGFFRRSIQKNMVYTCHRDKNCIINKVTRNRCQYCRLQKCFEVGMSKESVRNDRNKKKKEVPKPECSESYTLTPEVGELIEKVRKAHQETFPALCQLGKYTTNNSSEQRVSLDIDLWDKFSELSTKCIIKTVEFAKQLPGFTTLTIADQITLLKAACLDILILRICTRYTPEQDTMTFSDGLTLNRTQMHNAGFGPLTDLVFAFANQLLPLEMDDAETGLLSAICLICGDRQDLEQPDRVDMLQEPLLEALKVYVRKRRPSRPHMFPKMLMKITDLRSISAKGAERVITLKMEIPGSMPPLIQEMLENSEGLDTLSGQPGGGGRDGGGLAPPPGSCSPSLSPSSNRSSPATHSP

Experiment [6] concerns the target human Thyroid Receptor Alpha (TRa), THRA (gene 7067) (UniProt P10827). Put plainly: NVS_NR_hTRa_Antagonist: NovaScreen (NVS) Nuclear Receptor Binding Assay for human Thyroid Receptor Alpha Antagonism (TRa) (AID 2283362). The essentials:
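Chemicals were first screened in duplicate at 25 uM, then actives were retested in concentration series. Binding to the extracted receptor was measured 1 h after dosing by AlphaLISA chemiluminescence, with decreased signal versus DMSO scored as activity.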

In experiment [7] the target is Glucocorticoid receptor (Homo sapiens) (UniProt P04150). Put plainly: NVS_NR_hGR: NovaScreen (NVS) Nuclear Receptor Binding Assay for human Glucocorticoid Receptor (GR) (AID 2283363). The essentials:
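Cell-free radioligand binding with extracted receptor protein, read by filter-based scintillation counting 16 hours after dosing. Loss of specific signal versus DMSO baseline was scored. Primary screen ran in duplicate at 25 uM; actives were followed up in concentration series.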

Experiment [8] has as its system guinea pig Dopamine Transporter (DAT), gene 100714898. Put plainly: NVS_TR_gDAT: NovaScreen (NVS) Transporter Assay for guinea pig Dopamine Transporter (DAT) (AID 2283369).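 Further: active compounds lower bound radioligand signal relative to DMSO.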 Put shortly:
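Test chemicals were incubated 2 h with guinea pig striatal membranes and a radioligand; bound label was separated by filtration and counted. Screening ran at 25 uM, followed by concentration-response testing to a 50 uM maximum.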

The target in experiment [9] is human Dopamine Transporter (DAT), SLC6A3 (gene 6531) (UniProt Q01959). Put plainly: NVS_TR_hDAT: NovaScreen (NVS) Transporter Assay for human Dopamine Transporter (DAT) (AID 2283374).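 Further: activity means loss of bound radioligand signal relative to DMSO.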 The essentials: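 Cell-free radioligand binding to extracted human DAT protein, read 1 h after dosing by filter-based scintillation counting. Loss of specific binding scored against DMSO baseline; primary screen in duplicate at 25 uM, actives then run in concentration series.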
Sequence of human Dopamine Transporter (DAT), SLC6A3 (gene 6531) (Q01959 whole entry, looked up): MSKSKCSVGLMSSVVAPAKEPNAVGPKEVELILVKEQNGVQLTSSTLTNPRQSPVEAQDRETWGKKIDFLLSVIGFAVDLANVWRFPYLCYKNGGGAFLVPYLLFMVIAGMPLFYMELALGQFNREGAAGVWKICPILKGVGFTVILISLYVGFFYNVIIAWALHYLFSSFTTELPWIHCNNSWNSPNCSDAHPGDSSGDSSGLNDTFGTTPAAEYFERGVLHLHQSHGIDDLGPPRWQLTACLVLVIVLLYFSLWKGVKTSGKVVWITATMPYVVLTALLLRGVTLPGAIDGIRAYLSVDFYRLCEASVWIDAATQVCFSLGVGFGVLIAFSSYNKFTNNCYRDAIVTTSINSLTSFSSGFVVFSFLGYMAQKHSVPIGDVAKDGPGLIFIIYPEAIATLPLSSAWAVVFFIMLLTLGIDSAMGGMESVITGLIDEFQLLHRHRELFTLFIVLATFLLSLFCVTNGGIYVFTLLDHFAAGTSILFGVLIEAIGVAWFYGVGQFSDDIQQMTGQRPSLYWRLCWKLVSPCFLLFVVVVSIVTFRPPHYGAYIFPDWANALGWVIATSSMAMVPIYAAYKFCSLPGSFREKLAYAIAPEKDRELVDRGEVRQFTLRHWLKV

The subject of experiment [10] is rat Norepinephrine Transporter (NET), gene 83511. Put plainly: NVS_TR_rNET: NovaScreen (NVS) Transporter Assay for rat Norepinephrine Transporter (NET) (AID 2283373). The essentials: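 Rat forebrain membranes; radioligand binding measured by filter-based scintillation counting 1 hour after dosing. Loss of specific binding versus DMSO baseline scored; primary screen in duplicate at 25 uM, actives followed up in concentration series.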

The target in experiment [11] is Norway rat Vesicular Monoamine Transporter (VMAT2), neurotransmitter transporter, Slc18a2 (gene 25549) (UniProt Q01827). Put plainly: NVS_TR_rVMAT2: NovaScreen (NVS) Transporter Assay for Norway rat Vesicular Monoamine Transporter (VMAT2), neurotransmitter transporter (AID 2283376).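 Further: actives lower the bound radioligand signal below the DMSO level.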 The essentials: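 Rat forebrain tissue preparation used in a cell-free radioligand binding format; displacement read by filter-based scintillation counting 1 hour after dosing. Primary screen in duplicate at 25 uM, actives then run in concentration series; loss of signal versus DMSO baseline.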

In experiment [12] the target is human Norepinephrine Transporter (NET), SLC6A2 (gene 6530) (UniProt P23975). Nature of the experiment: NVS_TR_hNET: NovaScreen (NVS) Transporter Assay for human Norepinephrine Transporter (NET) (AID 2283377).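 Further: cell-free membrane protein extracted from CHO cells expressing human NET.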 The essentials: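 Radioligand binding to human NET in cell-free CHO-derived protein preparations, read by filter-based scintillation counting 1 hour after dosing. Loss of signal versus DMSO baseline indicated displacement; primary screening in duplicate at 25 uM, actives then titrated.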
Sequence of human Norepinephrine Transporter (NET), SLC6A2 (gene 6530) (P23975 whole entry, looked up): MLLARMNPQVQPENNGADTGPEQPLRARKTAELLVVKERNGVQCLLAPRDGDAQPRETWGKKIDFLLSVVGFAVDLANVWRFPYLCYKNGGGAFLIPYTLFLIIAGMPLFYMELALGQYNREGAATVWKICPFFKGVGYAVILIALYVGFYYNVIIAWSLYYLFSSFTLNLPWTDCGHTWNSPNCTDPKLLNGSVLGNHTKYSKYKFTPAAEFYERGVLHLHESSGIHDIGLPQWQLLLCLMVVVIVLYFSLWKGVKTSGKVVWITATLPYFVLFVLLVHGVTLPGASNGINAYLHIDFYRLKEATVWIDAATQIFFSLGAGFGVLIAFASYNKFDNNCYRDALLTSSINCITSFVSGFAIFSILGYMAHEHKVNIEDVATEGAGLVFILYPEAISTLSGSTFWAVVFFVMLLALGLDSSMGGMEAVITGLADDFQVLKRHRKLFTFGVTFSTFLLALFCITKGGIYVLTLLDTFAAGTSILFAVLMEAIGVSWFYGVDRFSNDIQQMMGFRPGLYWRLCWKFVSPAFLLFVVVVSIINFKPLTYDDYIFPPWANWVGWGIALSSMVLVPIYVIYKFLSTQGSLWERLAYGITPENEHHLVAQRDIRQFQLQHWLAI

In experiment [13] the target is mouse Estrogen Receptor alpha (Era), Esr1 (gene 13982) (UniProt P19785). Put plainly: NVS_NR_mERa: NovaScreen (NVS) Nuclear Receptor Binding Assay for mouse Estrogen Receptor alpha (Era) (AID 2283378).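 Further: hit means loss of bound radioligand signal relative to DMSO.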 Put shortly:
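Test chemicals competed against a specific radioligand for binding to cell-free mouse Era. Duplicate wells at 25 uM were read 18 hours later by filter-based radiodetection, with loss of signal against DMSO scored as activity.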

The target of another experiment is PGR (gene 5241) (UniProt P06401). Nature of the experiment: NVS_NR_hPR: NovaScreen (NVS) Nuclear Receptor Binding Assay for human Progestron Receptor (PR) (AID 2283360).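 Further: active means loss of bound radioligand signal versus DMSO baseline.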 Put shortly:
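Cell-free radioligand binding using receptor protein extracted from T47D cells, read by scintillation counting 18 hours after dosing. Loss of signal relative to DMSO baseline indicates displacement; primary screen single concentration 25 uM in duplicate, actives followed in concentration series.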

In experiment [14] the target is guinea pig Sigma Receptor, Non-selective Binding, SIGMAR1 (gene 100135589) (UniProt Q60492). Put plainly: NVS_OR_gSIGMA_NonSelective: NovaScreen (NVS) Nuclear Receptor Binding Assay for guinea pig Sigma Receptor, Non-selective Binding (AID 2283367). The essentials: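 Guinea pig brain membranes, cell-free radioligand binding; read 1 h after dosing by filter-based scintillation counting. Loss of signal vs DMSO baseline taken as displacement. Primary screen single concentration 25 uM in duplicate; actives retested in concentration series.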

Sequence of Peroxisome proliferator-activated receptor gamma (Homo sapiens) (P37231 whole entry, looked up): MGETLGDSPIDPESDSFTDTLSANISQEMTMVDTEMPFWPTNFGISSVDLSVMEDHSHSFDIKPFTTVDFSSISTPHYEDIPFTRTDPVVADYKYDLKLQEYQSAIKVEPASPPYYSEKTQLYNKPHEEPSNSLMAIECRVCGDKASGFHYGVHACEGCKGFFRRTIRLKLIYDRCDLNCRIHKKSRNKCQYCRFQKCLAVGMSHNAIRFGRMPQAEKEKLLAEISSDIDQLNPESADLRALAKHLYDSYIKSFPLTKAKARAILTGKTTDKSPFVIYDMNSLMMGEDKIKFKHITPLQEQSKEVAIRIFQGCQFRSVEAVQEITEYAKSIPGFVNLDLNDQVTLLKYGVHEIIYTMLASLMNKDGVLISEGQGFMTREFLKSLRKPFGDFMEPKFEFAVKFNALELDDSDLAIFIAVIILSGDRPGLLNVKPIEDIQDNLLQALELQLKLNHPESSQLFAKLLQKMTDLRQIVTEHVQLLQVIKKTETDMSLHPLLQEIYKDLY
Sequence of Estrogen receptor beta (Homo sapiens) (Q92731 whole entry, looked up, the tested form may be a part): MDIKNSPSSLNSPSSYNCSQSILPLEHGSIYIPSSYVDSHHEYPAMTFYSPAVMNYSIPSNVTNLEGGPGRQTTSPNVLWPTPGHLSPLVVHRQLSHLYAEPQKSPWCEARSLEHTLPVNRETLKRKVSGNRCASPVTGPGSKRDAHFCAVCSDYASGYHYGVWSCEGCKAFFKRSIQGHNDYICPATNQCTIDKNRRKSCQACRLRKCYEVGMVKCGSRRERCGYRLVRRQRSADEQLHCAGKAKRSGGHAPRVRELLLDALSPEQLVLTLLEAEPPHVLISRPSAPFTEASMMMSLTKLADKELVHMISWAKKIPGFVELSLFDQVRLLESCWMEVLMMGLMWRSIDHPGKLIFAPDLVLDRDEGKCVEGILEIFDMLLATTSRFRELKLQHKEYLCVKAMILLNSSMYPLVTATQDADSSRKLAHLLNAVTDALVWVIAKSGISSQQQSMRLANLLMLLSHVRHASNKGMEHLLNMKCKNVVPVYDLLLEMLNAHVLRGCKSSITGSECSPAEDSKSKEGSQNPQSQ
Sequence of Glucocorticoid receptor (Homo sapiens) (P04150 whole entry, looked up): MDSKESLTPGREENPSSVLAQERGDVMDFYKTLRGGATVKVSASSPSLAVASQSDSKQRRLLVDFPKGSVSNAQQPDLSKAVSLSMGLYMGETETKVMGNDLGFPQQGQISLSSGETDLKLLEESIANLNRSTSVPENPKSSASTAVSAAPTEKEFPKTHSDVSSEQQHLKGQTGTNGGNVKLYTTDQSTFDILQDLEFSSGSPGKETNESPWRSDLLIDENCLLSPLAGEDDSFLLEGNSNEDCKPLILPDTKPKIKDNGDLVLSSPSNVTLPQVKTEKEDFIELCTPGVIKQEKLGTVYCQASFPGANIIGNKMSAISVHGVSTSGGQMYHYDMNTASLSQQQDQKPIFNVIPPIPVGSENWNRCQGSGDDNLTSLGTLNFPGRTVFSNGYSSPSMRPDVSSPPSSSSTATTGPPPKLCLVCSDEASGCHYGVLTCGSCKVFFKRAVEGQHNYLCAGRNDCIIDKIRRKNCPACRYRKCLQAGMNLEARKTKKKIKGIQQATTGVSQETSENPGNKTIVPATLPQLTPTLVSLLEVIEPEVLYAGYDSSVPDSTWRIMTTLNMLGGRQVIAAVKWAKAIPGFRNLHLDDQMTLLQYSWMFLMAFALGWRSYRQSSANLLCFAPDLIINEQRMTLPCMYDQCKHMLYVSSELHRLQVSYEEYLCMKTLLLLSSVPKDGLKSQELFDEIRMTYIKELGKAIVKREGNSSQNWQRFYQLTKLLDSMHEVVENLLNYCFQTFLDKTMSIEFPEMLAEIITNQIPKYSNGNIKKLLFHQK
Sequence of PGR (gene 5241) (P06401 whole entry, looked up): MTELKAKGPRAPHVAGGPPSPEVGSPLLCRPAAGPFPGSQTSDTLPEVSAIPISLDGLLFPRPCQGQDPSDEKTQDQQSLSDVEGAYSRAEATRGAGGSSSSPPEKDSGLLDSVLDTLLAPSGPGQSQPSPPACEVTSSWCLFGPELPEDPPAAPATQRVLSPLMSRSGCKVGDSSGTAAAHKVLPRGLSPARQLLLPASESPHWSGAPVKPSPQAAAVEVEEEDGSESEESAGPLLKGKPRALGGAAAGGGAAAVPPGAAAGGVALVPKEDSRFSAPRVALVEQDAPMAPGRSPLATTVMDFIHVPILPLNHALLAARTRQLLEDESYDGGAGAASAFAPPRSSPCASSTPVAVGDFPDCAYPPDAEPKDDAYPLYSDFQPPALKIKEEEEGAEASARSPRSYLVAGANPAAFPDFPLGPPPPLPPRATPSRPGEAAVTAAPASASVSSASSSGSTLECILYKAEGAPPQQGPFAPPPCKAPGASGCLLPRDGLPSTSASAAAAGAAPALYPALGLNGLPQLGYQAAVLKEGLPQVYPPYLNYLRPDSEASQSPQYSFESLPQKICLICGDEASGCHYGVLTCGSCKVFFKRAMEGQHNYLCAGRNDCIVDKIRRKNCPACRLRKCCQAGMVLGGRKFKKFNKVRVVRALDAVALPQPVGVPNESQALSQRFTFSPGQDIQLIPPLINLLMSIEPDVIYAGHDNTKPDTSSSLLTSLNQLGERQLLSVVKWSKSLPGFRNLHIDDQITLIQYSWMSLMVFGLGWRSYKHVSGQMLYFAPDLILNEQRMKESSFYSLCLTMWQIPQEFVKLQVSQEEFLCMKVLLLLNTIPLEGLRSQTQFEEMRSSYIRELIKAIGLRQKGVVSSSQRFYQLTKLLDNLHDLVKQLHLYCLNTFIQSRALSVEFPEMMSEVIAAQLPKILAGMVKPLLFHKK
Sequence of human Thyroid Receptor Alpha (TRa), THRA (gene 7067) (P10827 whole entry, looked up): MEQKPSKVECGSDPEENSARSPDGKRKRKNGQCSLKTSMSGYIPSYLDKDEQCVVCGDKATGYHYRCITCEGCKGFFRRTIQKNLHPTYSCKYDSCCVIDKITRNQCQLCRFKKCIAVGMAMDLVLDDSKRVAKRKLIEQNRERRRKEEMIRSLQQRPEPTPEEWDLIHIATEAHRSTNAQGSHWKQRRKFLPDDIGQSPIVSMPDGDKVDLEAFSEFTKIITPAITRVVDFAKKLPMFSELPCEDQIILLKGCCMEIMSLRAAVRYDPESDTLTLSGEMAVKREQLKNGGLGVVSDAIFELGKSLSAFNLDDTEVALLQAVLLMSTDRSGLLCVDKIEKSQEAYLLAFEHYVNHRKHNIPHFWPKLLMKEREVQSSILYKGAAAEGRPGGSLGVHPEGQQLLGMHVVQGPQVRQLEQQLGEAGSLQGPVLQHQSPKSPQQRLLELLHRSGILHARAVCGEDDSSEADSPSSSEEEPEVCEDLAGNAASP

For the compound `CCOc1nc(F)cc2nc(S(=O)(=O)Nc3c(Cl)cccc3Cl)nn12`, the compound was called inactive in experiment [1], in [2] and in experiment [3].
In the case of `COCC(=O)N(c1c(C)cccc1C)C(C)C(=O)OC` (stereo not drawn), the call in [1] and in [4] was inactive.
Turning to `CCCCC(C#N)(Cn1cncn1)c1ccc(Cl)cc1` (stereo not drawn), the result in [5], in [6], in experiment [7] and in experiment [4] was inactive. Also, the AC50 was 15.4 µM (active) in [8] and 7.18 µM (active) in [9].
For the compound `COC(=O)N(C(=O)N1CO[C@@]2(C(=O)OC)Cc3cc(Cl)ccc3C2=N1)c1ccc(OC(F)(F)F)cc1`, the compound was called inactive in [1] and in experiment [9].
Regarding `Cc1cc(C)nc(Nc2ccccc2)n1`, the AC50 in experiment [8] was 22 µM (active); in experiment [10], 6.21 µM (active); in experiment [9] it was 25 µM (active); in experiment [12] it was 4.72 µM (active). In addition, the outcome in experiment [4] and in experiment [11] was inactive.
`COCC(C)N(C(=O)CCl)c1c(C)csc1C` (stereo not drawn): in experiment [4], the compound was classed as inactive.
Regarding `CC1(C)CCC(=Cc2ccc(Cl)cc2)C1(O)Cn1cncn1` (stereo not drawn), the call in experiment [1] and in [13] was inactive. Besides, the AC50 in experiment [8] was 1.19 µM (active); in [9] it was 0.545 µM (active).
Take `CC(C)Oc1cccc(NC(=O)c2ccccc2C(F)(F)F)c1`: the result (in [5]; in the experiment with PGR (gene 5241); in experiment [7]) was inactive.
On to `Nc1c(Cl)c(F)nc(OCC(=O)O)c1Cl`, for which the outcome in [1] and in experiment [4] was inactive.
In the case of `Cn1c(-c2ccccc2)cc(-c2ccccc2)[n+]1C`, the compound was called inactive in experiment [1] and in experiment [10]. For the same compound, the AC50 is 0.133 µM (active) in experiment [14] and 2.75 µM (active) in [12].
With `C=C(C)CN(CC)c1c([N+](=O)[O-])cc(C(F)(F)F)cc1[N+](=O)[O-]`, the call in experiment [1] and in [3] was inactive. In addition, the AC50 was 7.64 µM (active) in experiment [9] and 7.07 µM (active) in [12].
As to `O=C1C2CC=CCC2C(=O)N1SC(Cl)(Cl)Cl` (stereo not drawn), the compound was called inactive in experiment [5] and in [4].
On to `O=P(O)(O)CCCl`, for which the AC50 in [12] is 10.6 µM (active).
As to `CN=C=S`, the compound was classed as inactive (in [5]; with PGR (gene 5241); in experiment [6]).
